Compounds with a hit are over-represented: about 19% of the library has one in this group of screens.
IL-1B inflam inh – qHTS for Inhibitors of Inflammasome Signaling: IL-1-beta AlphaLISA Primary Screen | THP-1 LPS/ATP IL-1B secretion, AlphaLISA, 16 h; stronger effect = lower value | 4.7% of 360,000 active | activity change, % at 57.5 µM; in the data active means activity change below about -50%; inconclusive means mostly about -30% to -49%
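Secreted IL-1B measured by AlphaLISA bead assay after 16 h compound exposure of THP-1 cells; compounds (final up to 57.5 uM) added 1 h before LPS (250 ng/mL) and ATP (1.25 mM) stimulation; lower signal means less secretion.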
DT40 TDP1 CPT – qHTS for Inhibitors of human tyrosyl-DNA phosphodiesterase 1 (TDP1): qHTS in cells in presence of CPT | Potency, µM (series often up to 46.2 µM), usual class: inhibitors | chicken DT40 Tdp1-/-;hTDP1 cells + 20 nM CPT, ATP luminescence, 48 h | 12% of 420,000 active; further: nearly all actives have a fitted effect of over 55% in size
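Chicken DT40 Tdp1-/- cells complemented with human TDP1, 400 cells/well, exposed to compounds plus 20 nM camptothecin for at least 48 h at 37 C; viability read as ATP content by CellTiter-Glo luminescence.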
TGFb SMAD3 inh – qHTS for Inhibitors of TGF-b. Potency, µM (titrated, usually from 46.1 µM), hits mostly inhibitors. HepG2 CAGA-GFP TGF-b/SMAD3 reporter, GFP fluorescence, 18 h; TGF-beta stimulated, 500 pg/mL final. AID 588855, 2011. 1.2% of 410,000 active; further: nearly all actives have a fitted effect of over 65% in size
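Using HEPG2 CAGA-GFP reporter cells at 1000 cells/well, we pinned test compounds, stimulated with recombinant TGF-beta (500 pg/mL final) and measured total well GFP after 18 h.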
HepG2 viability – qHTS for Inhibitors of TGF-b: Cytotox Counterscreen; 0.76% of 410,000 active; HepG2 CAGA-GFP viability, ATP luminescence, 18 h; Potency, µM (series often up to 46.1 µM), actives largely listed as cytotoxic
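HepG2 CAGA-GFP cells (1000/well, DMEM with 1% FBS) received compound, then TGF-beta at 500 pg/mL final, and were incubated 18 hours at 37 degrees C. Viability was read by CellTiter-Glo luminescence. Media-only wells were set as complete cell-killing and DMSO as no toxicity.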
ASM inhibitor – Inhibitors of Secretory Acid Sphingomyelinase (S-ASM): qHTS. Sphingomyelin phosphodiesterase (Homo sapiens), P17405. placental ASM, HMU-PC fluorogenic substrate, 60 min. Potency, µM (doses to about 57.5 µM), hits mostly inhibitors. 0.006% of 340,000 active
Target sequence (P17405 47-631 limits assumed): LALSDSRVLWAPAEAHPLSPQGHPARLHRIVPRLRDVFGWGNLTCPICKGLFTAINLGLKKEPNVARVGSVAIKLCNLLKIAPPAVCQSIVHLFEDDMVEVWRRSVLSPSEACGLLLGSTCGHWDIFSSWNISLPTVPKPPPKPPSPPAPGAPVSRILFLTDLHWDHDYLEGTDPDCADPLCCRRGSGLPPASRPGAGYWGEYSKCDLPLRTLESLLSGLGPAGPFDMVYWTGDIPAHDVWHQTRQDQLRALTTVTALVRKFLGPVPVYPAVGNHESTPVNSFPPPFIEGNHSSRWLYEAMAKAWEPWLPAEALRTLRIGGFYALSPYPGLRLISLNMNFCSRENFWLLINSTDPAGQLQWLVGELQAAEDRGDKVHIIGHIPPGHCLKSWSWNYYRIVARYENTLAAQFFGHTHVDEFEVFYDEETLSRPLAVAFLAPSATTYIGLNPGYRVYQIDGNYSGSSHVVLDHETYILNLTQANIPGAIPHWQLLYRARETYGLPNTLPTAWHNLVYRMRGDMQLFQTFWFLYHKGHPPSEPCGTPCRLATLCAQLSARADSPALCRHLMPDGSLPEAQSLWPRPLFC
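Human placenta-derived ASM enzyme was preincubated with compound for 10 minutes at room temperature, then given fluorogenic substrate HMU-PC0 (9 uM final) for 60 minutes at 37 °C; a pH 10 stop preceded fluorescence reading at Ex 386/Em 447 nm.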
DT40 TDP1 no CPT – qHTS for Inhibitors of human tyrosyl-DNA phosphodiesterase 1 (TDP1): qHTS in cells in absence of CPT; 15% of 420,000 active; AID 686978, 2013; DT40 Tdp1-/- hTDP1 cells, no CPT, ATP luminescence, 48 h; Potency, µM (titrated, usually from 46.2 µM), usual class: inhibitors; further: nearly all actives have a fitted effect of over 55% in size
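A cellular qHTS used chicken DT40 cells lacking endogenous Tdp1 but carrying stably transfected human TDP1. Compounds were applied without camptothecin, and cell growth kinetics were judged by ATP-dependent luminescence after ≥48 hr.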
Hits are given with their value. Unless noted, the call rests on the fitted dose curve; in most records, active means well fitted curve in the direction sought with a large enough effect; inconclusive means small, poorly fitted or top-dose-only effect, or another doubt; inactive means no such curve, though single readings can be large; an effect the other way counts as inactive or inconclusive.

COc1ccc(CCNC(=O)CN(c2ccc(C)cc2)S(=O)(=O)c2ccc(OC)cc2)cc1 was read as DT40 TDP1 CPT inconclusive, TGFb SMAD3 inh inactive, HepG2 viability inactive and DT40 TDP1 no CPT 23µM.
Screening COc1ccc(-c2coc3c(C(=O)Nc4ccc(OC)nc4)cccc23)c(C)c1 returned IL-1B inflam inh inactive, DT40 TDP1 CPT 18µM, TGFb SMAD3 inh inactive, HepG2 viability inactive and DT40 TDP1 no CPT 21µM.
CCc1ccc(CNC(=O)CSc2cc(=O)n(C)c3ccc(Cl)cc23)cc1 was read as DT40 TDP1 CPT 23µM, TGFb SMAD3 inh inactive, HepG2 viability inactive and DT40 TDP1 no CPT 23µM.
`COc1ccccc1-c1c(C)nn2c(C(F)(F)F)cc(-c3ccccc3)nc12` gave DT40 TDP1 CPT inconclusive, TGFb SMAD3 inh inactive, HepG2 viability inactive and DT40 TDP1 no CPT inconclusive.
COc1ccc(N=C/C=C2\C=C(c3ccccc3)OC(C)(C)O2)cc1 was read as IL-1B inflam inh inactive, DT40 TDP1 CPT 16µM, TGFb SMAD3 inh inactive, HepG2 viability inactive, ASM inhibitor inactive and DT40 TDP1 no CPT inconclusive.
C=CCn1c(C)nnc1SCC(=O)N1c2ccccc2NC(=O)C1(C)C was read as IL-1B inflam inh inactive, DT40 TDP1 CPT inactive, TGFb SMAD3 inh inactive, HepG2 viability inactive and DT40 TDP1 no CPT inconclusive.
`CC(=O)Nc1ccc(N/C=C/C(=O)c2ccco2)cc1` gave IL-1B inflam inh inactive, DT40 TDP1 CPT inactive, TGFb SMAD3 inh inactive, HepG2 viability inactive, ASM inhibitor inactive and DT40 TDP1 no CPT inactive.
`COc1ccc(CNC(=O)C2CC(C)=C(C)CC2C(=O)O)cc1OC` (stereo not given) gave IL-1B inflam inh inactive, DT40 TDP1 CPT 1.3µM, TGFb SMAD3 inh inactive, HepG2 viability inactive, ASM inhibitor inactive and DT40 TDP1 no CPT 1.3µM.
`CC1CCn2c(nc3cc(C(=O)NCc4ccc(OC(C)C)cc4)ccc32)C1` (stereo not given) gave DT40 TDP1 CPT inconclusive, TGFb SMAD3 inh inconclusive, HepG2 viability inactive and DT40 TDP1 no CPT 23µM.
`O=C(Nc1cccnc1)c1cc(-c2cccc(Br)c2)nc2ccccc12` gave IL-1B inflam inh inactive, DT40 TDP1 CPT inconclusive, TGFb SMAD3 inh inconclusive, HepG2 viability inactive and DT40 TDP1 no CPT 16µM.
`Cn1ncc(N2CCN(C(=O)c3ccc(Cl)cc3)CC2)c(Cl)c1=O` gave IL-1B inflam inh inactive, DT40 TDP1 CPT inactive, TGFb SMAD3 inh inactive, HepG2 viability inactive, ASM inhibitor inactive and DT40 TDP1 no CPT inactive.
Screening COC(=O)CSC1=C(C#N)C(=O)NC(c2ccccc2)S1 (stereo not given) returned IL-1B inflam inh inconclusive, DT40 TDP1 CPT 2.6µM, TGFb SMAD3 inh inactive, HepG2 viability inactive, ASM inhibitor inactive and DT40 TDP1 no CPT 2.1µM.
Screening O=C(/C=C/c1ccccc1)NC(NC(=S)Nc1cccc(O)c1)C(Cl)(Cl)Cl (stereo not given) returned IL-1B inflam inh -117, DT40 TDP1 CPT inconclusive, TGFb SMAD3 inh inconclusive, HepG2 viability inactive, ASM inhibitor inactive and DT40 TDP1 no CPT 18µM.
`CNc1cncc(-c2ccc(O)cc2C)n1` gave IL-1B inflam inh inactive, DT40 TDP1 CPT inactive, TGFb SMAD3 inh inactive, HepG2 viability inactive and DT40 TDP1 no CPT inactive.
Screening COCCCNC(=O)CCc1c(C)nc2c(c(C)nn2-c2ccc(C)cc2)c1C returned IL-1B inflam inh inactive, DT40 TDP1 CPT inconclusive, TGFb SMAD3 inh inactive, HepG2 viability inactive, ASM inhibitor inactive and DT40 TDP1 no CPT inactive.

Compound activity (PubChem BioAssay)
